VACV Venus inh: inhibitors of vaccinia virus (Venus reporter); Vaccinia virus Venus reporter expression, fluorescence; Potency, µM (highest dose often 36.5 µM), without a hit: top-dose activity change, negative = inhibition, most hits filed as inhibitors; 330,000 tested, 0.46% active; calls by dose curve; tested in A549 cells; further: nearly all actives have a fitted effect of over 30% in size
VACV mCherry inh: vaccinia inhibition (mCherry reporter); Vaccinia virus mCherry reporter infection, fluorescence; Potency, µM (top dose mostly 36.5 µM), without a hit: at the top dose activity change, negative = inhibition, usual class: inhibitors; 310,000 tested, 0.63% active; calls by dose curve; tested in A549 cells; further: nearly all actives have a fitted effect of over 35% in size
FMDV inh: foot and mouth disease virus antiviral activity; Potency, µM (titrated, usually from 57.9 µM), for the others: at the highest dose activity change, negative = inhibition, usual class: inhibitors; FMDV antiviral cell-based qHTS; 410,000 tested, 1.2% active; calls by dose curve; tested in HEK293T cells; further: read-out not given here; nearly all actives have a fitted effect of over 45% in size
LASV entry inh: inhibitors of Lassa virus binding or cell entry | Lassa virus pseudotype entry inhibition, cell reporter | Potency, µM (top dose mostly 37.9 µM), for the others: at the top dose activity change, negative = inhibition, hits mostly inhibitors | 300,000 tested, 1.2% active | AID 540256; calls by dose curve; tested in HEK293 cells; further: nearly all actives have a fitted effect of over 50% in size
Marburg entry inh: inhibitors of Marburg virus binding or cell entry; Marburg virus pseudotyped entry inhibition, cell reporter; Potency, µM (doses to about 37.8 µM), for the others: at the top dose activity change, negative = inhibition, actives largely listed as inhibitors; 300,000 tested, 1.8% active; AID 540276; calls by dose curve; tested in HEK293 cells
Sm TGR block: S. mansoni TGR enzyme inhibition. 360,000 tested, 3% active. Potency, µM (top dose mostly 114 µM), inactives show at the top dose activity change, negative = inhibition, actives largely listed as inhibitors. purified TGR, DTNB reduction, TNB absorbance 405 nm. Q962Y6; active means well fitted inhibition curve with a large enough effect; inconclusive means small, poorly fitted or top-dose-only effect; inactive means no such curve, though single readings can be large or run the other way; further: nearly all actives have a fitted effect of over 60% in size
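Kinetic colorimetric format: TGR-catalysed, NADPH-driven DTNB reduction monitored via TNB absorbance. Enzyme dispensed at 20 nM; compound exposure 15 min at room temperature before reaction start.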
Starred values were filed as active, the others as inactive; i = inactive; ? = inconclusive; / = no result given; [ ] = remark or other dose. A selection: hits, their analogues and other compounds. The true share with any hit is near 5.4%. On the % scale 0 is the no-effect control and ±100 the full control effect; potency means the concentration at half of the fitted maximal effect.

SMILES	VACV Venus inh	VACV mCherry inh	FMDV inh	LASV entry inh	Marburg entry inh	Sm TGR block
CN1CCCC1CCNC1C2CC3CC(C2)CC1C3 (configuration not stated)	-13%	-21%	10%	-50%[14.3 µM]	13µM*	5%
Cc1ccc(Nc2nc(-c3ccccc3)c(CC(=O)O)s2)cc1	-22%	?	33%	2%	-9%[46.1 µM]	-35%
Fc1ccc(-c2cc(C(F)(F)F)nc(NCc3ccccc3)n2)cc1	-1%	-7%	-32%	12%[46.1 µM]	0%[46.1 µM]	8%
O=C(Nc1ccc(S(=O)(=O)N2CCCC2)cc1)c1ccc2c(=O)n3c(nc2c1)CCCCC3	-4%	-12%	?	-2%	2.5µM*	-16%
CN(C)CCOC1c2ccccc2CCc2ccc3ccccc3c21 (configuration not stated)	-19%	?	?	?	5µM*	/
O=C(NC1c2ccccc2-c2ccccc21)N1CCOCC1	10µM*	11µM*	/	24%	-16%	0%
CCN(CC)c1ccc(NC(=O)CSc2nc(C3CC3)nc3ccccc23)cc1C	-27%	?	-11%	?	4.5µM*	-2%
CC(=O)c1ccc(-c2ccc(C(=O)Nc3nc(-c4ccccn4)cs3)o2)cc1	/	/	-4%	/	/	/
CCOC(=O)c1c(C)[nH]c(C)c1S(=O)(=O)N1CCCC(C(=O)N2CCN(c3ccc(Cl)cc3)CC2)C1 (configuration not stated)	-27%	-26%	-8%	-7%[46.1 µM]	/	7%
CCN(CC)CCCNC(=O)c1ccc(OCC(=O)Nc2ccccc2C(F)(F)F)c(OC)c1	-17%	i	-2%	?	11µM*	-10%
Cn1cnnc1SCC(=O)N1N=C2/C(=C/c3ccco3)CCCC2C1c1ccco1 (configuration not stated)	-3%	-11%	0%	-5%	-10%	45µM*
O=C(NC1(C(F)(F)F)Oc2ccccc2O1)N1CCCC1	-13%	i	-16%	?	?	40µM*
Cc1cc(Cl)ccc1OCC(=O)N(Cc1sccc1C)C1CCS(=O)(=O)C1 (configuration not stated)	-9%	-8%	-25%	-6%[46.1 µM]	-22%[46.1 µM]	9%
O=C(NC1CCCC1)C(c1ccc(F)cc1)N(Cc1ccc(F)cc1)C(=O)c1ccn[nH]1 (configuration not stated)	-4%	-7%	-8%	11%	10%	-15%
CCCCCCN1C[C@H](n2cc(C3CC3)nn2)[C@@H](O)C[C@@H]1c1ccc(C)cc1	?	-28%	-3%	/	/	/
Cn1c(=O)c2c(nc(N3CCCCCC3)n2Cc2cccc3ccccc23)n(C)c1=O	-29%	?	28µM*	-24%	?	3%
CN(CC(=O)O)c1ccc(C=O)cc1	-21%	-5%	/	/	/	/
Cn1c(=O)c(=O)n(C)c2cc(N3CCCC3)c(NS(=O)(=O)c3ccc(Cl)cc3)cc21	/	/	-6%	/	/	50µM*
COCC1CCCN(Cc2ccc3c(c2)CN(C(=O)c2cn4ccc(C)cc4n2)CCO3)C1 (configuration not stated)	-1%	-8%	-4%	/	/	/
CC1(C)Cc2c(c(-c3ccco3)nc3sc4c(NCC5CCCO5)ncnc4c23)CO1 (configuration not stated)	-14%	8%	?	8%	-4%	79µM*
CC1=C(C(=O)N2CCCCC2)C(c2ccc(Cl)cc2)n2c(nc3ccccc32)N1 (configuration not stated)	2%	-10%	0%	4%[46.1 µM]	?	4%
COc1ccccc1C1Nc2cccc3cccc(c23)N1	/	/	-4%	-3%	-30%	?
O=C(c1ccc(CSc2nc3ccncc3[nH]2)cc1)N1CCCCCC1	-10%	-19%	?	/	/	0%
Cc1cc(C)c2c(C)c(C(=O)N3CCC(c4nc5ccccc5s4)CC3)oc2c1	-8%	-19%	-24%	-6%[46.1 µM]	-15%[46.1 µM]	?
CCOc1ccc(OCC)c(NS(=O)(=O)c2ccc3c(c2)CCCN3C(C)=O)c1	-8%	-7%	46%	25%[46.1 µM]	/	1%
